Compound activity: PubChem BioAssay, The Scripps Research Institute Molecular Screening Center
This is a sample that favours compounds with a hit; in the whole collection about 1.8% have one here.
LYPLA1 counter: blocks human lysophospholipase 1, a PME1 counter-screen. recombinant LYPLA1, FP-Rh probe fluorescence polarization. O75608. 320,000 tested, 0.16% active. AID 2174. inhibition, % at 5.9 µM;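 active = inhibition above the mean of all tested compounds plus 3 SD, set per campaign, cut at about 14% in these data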;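 note: inhibitors block serine hydrolase probe labeling of LYPLA1 so polarization falls; 0% = enzyme with DMSO and 100% = wells lacking LYPLA1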
Fam108B inh: counter-screen for RBBP9 inhibitors: inhibitors of mouse Fam108B; inhibition, % at 9.51 µM; AID 1947; 300,000 tested, 0.33% active; recombinant Fam108B, FP-Rh probe fluorescence polarization;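 active = inhibition above the screen mean inhibition plus 3 SD, computed separately per campaign, cut at about 18% in these data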;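 note: inhibitors lower polarization as less probe binds the enzyme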
LYPLA2 counter: LYPLA2 (human) inhibition in PME1 counter-screen. O95372. recombinant LYPLA2, FP-Rh probe fluorescence polarization. inhibition, % at 5.9 µM. 320,000 tested, 0.38% active. AID 2177;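 active = inhibition above the screen-wide mean plus 3 SD, limit set per campaign, cut at about 26% in these data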;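 note: 0% = LYPLA2 with DMSO and 100% = wells lacking LYPLA2 enzyme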
GSTO1 counter: blocks human GSTO1 in RBBP9 counter-screen; P78417; recombinant GSTO1, activity-based probe fluorescence polarization; inhibition, % at 5.96 µM; 300,000 tested, 1.1% active; AID 1974;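 active = inhibition above the campaign mean inhibition plus 3 SD, cut at about 35% in these data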;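 note: 0% = GSTO1-1 with DMSO and 100% = wells lacking GSTO1-1 enzyme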
PME-1 inh: blocks human protein phosphatase methylesterase 1; recombinant PME-1, FP-Rh probe fluorescence polarization; 320,000 tested, 0.53% active; inhibition, % at 5.9 µM; Q9Y570; AID 2130;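 active = inhibition above the campaign mean of all compounds plus 3 SD, cut at about 26% in these data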;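 note: competitive labeling of PME-1 active site by serine hydrolase directed probe; 0% = PME-1 with DMSO and 100% = wells lacking PME-1 enzyme; inhibitors block probe labeling so polarization falls and inhibition rises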
PAD4 FP inh: blocks human protein arginine deiminase 4; Q9UM07; recombinant PAD4, RCA probe fluorescence polarization; inhibition, % at 6.36 µM; 330,000 tested, 0.41% active; AID 485272;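 active = percent inhibition above a cutoff equal to the mean of all tested compounds plus 3 SD, cut at about 15% in these data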;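 note: 0% = PAD4 with RCA probe and DMSO and 100% = probe without PAD4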
Target sequence (Q9UM07 whole entry, looked up): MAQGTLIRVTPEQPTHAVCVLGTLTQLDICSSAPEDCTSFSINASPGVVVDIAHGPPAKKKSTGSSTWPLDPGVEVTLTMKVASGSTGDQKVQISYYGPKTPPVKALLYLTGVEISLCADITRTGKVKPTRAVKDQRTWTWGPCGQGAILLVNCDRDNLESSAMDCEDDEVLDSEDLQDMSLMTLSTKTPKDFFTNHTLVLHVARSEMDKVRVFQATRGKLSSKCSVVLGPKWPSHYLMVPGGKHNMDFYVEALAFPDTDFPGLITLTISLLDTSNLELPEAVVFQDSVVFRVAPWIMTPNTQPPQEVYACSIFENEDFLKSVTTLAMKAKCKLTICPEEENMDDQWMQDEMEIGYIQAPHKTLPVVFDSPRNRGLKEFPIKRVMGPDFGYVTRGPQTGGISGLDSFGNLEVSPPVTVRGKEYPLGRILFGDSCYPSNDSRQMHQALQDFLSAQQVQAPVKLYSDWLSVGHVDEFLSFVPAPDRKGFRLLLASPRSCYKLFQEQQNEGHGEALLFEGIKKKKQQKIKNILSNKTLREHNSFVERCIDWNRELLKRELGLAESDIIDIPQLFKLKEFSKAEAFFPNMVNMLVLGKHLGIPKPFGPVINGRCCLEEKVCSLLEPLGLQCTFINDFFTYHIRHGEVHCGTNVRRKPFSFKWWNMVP
PAD4 FP conf: PAD4 (human) inhibition, confirmed; shares compounds with PAD4 FP inh; recombinant PAD4, RCA probe fluorescence polarization; inhibition, % at 6.36 µM; 1,200 tested, 28% active;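 active = mean inhibition across replicates above the hit cutoff set by the earlier primary screen, cut at about 15% in these data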;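 note: inhibitors block active-site labeling by the probe so polarization falls; 0% = PAD4 with probe and DMSO and 100% = probe without PAD4 enzyme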
* marks the source's active call; other numbers are inactive results; x = not tested or not shown.

SMILES	LYPLA1 counter	Fam108B inh	LYPLA2 counter	GSTO1 counter	PME-1 inh	PAD4 FP inh	PAD4 FP conf
CCOc1ccc(CN2CCN(CC3CC3)CC2CCO)cc1 (stereo unspecified)	-0.4	2.1	-3.4	-3.1	3.7	-1.5	x
COc1ccc(S(=O)(=O)NCc2ccc3c(c2)cc(C)n3C)cc1	3.3	4.4	-0.1	0.5	4.7	3.9	x
Cc1ccc(C(NC(=O)Nc2ccccn2)C(Cl)(Cl)Cl)cc1F (stereo unspecified)	1.2	1.4	-1.8	0.2	-1.6	25.8*	1.8
COC(=O)/C=c1/sc2nc3ccccc3n2c1=O	1.0	4.0	1.7	0.0	-0.4	2.4	x
C/C(=N\NC(=O)C(=O)Nc1cccc(Cl)c1C)c1ccncc1	1.2	4.8	-5.0	4.5	-2.2	25.4*	2.0
CCOC(=O)C1CCN(c2nc3ccccc3nc2C(C#N)C(=O)OC(C)C)CC1 (stereo unspecified)	1.5	-2.0	3.0	3.2	-8.6	16.7*	-12.6
CCN(CC)C(=O)CSc1nnc(-c2ccccc2)c(-c2ccccc2)n1	-2.5	9.0	-2.5	-0.6	3.3	14.9*	7.3
COc1ccc2c(c1)CCc1cn3nc(C)cc3nc1-2	1.4	0.0	3.6	-3.8	0.4	15.7*	4.8
CN1CCN(S(=O)(=O)c2cccc(C(=O)Nc3sc4c(c3-c3nc5ccccc5[nH]3)CCCC4)c2)CC1	-10.9	13.8	-10.1	33.1	9.5	19.5*	1.8
Cc1ccc(NC(=O)C(C)N2CCOCC2)c(C(=O)c2ccccc2)c1 (stereo unspecified)	3.8	2.6	5.7	2.3	-3.0	39.8*	1.8
Cc1nnc(N/N=C/c2cccc(C(F)(F)F)c2)n1N	-0.5	0.9	-4.2	17.3	-3.7	35.0*	-1.4
COc1ccc(CCNC(=O)c2c[nH]c3ccc(F)cc3c2=O)cc1OC	-1.2	-2.9	0.5	4.0	-5.7	83.2*	3.5
Cc1ccc(NC(=O)CCNS(=O)(=O)c2ccc3[nH]c(=O)oc3c2)cc1F	0.8	0.1	5.8	-1.2	1.4	20.9*	4.3
Cc1cc2cc(CNC(=O)C(C)Oc3ccccc3)ccc2n1C (stereo unspecified)	11.3	8.9	6.9	10.7	14.3	28.7*	4.3
O=C(Nc1ccccc1C(=O)N1CCCCCC1)c1cccc([N+](=O)[O-])c1	-6.4	-4.7	-7.9	-3.7	15.2	1.4	x
COc1ccc(CNCCc2ccc(Cl)cc2)cc1OCc1ccccc1	0.1	2.0	4.0	3.8	-0.3	-4.4	x
COc1ccccc1CNC(=O)COC(=O)/C=C/c1ccc2c(c1)OCO2	x	x	x	x	x	-2.1	x
O=C(O)c1ccc2cccnc2n1	-3.6	5.3	5.8	-1.0	-0.7	-6.5	x
Cc1ccc(/C=N\NC(=O)C2COc3cc4ccccc4cc3O2)o1 (stereo unspecified)	-5.4	8.1	-7.5	8.9	-1.8	-1.8	x
O=[N+]([O-])c1ccc(Sc2cccc3cccnc23)c([N+](=O)[O-])c1	-0.2	-0.2	4.3	-14.7	-5.0	3.4	x
Cc1nnc(N/N=C/c2cccc(OCc3ccc(Cl)c(Cl)c3)c2)n1N	2.7	7.3	8.8	46.3*	15.3	33.5*	1.9
CC1CCCCN1C(=O)NC1CC(=O)N(c2ccc3c(c2)OCCO3)C1 (stereo unspecified)	1.1	-1.6	0.4	1.8	-3.8	-3.3	x
COc1cccc(NC(=O)C2CCN(S(=O)(=O)c3ccc4c(c3)CC(C)N4C(C)=O)CC2)c1 (stereo unspecified)	1.9	-0.5	11.8	4.3	3.7	-0.4	x
CCOc1ccccc1NC(=O)COC(=O)CC(C)(C)CC1=NS(=O)(=O)c2ccccc2N1	-2.3	-0.6	0.9	5.8	7.7	2.2	x
COc1ccc(-c2cc(C(=O)N3CCCCCC3)c3ccccc3n2)c(OC)c1	-2.3	1.2	2.9	5.8	8.6	16.2*	49.0*
SMILES	LYPLA1 counter	Fam108B inh	LYPLA2 counter	GSTO1 counter	PME-1 inh	PAD4 FP inh	PAD4 FP conf
O=S(=O)(CCSc1nc2ccccc2o1)c1nc2ccccc2s1	-0.1	0.4	0.6	-4.3	8.1	17.4*	15.8*
c1cc(CNc2ccc(N3CCOCC3)cc2)ccn1	-2.5	-0.7	4.4	18.1	6.3	24.8*	3.6
CCOc1ccccc1C(=O)NCC(=O)NCCCc1ccccc1	0.2	1.2	-3.8	0.0	0.6	62.2*	-1.1
O=c1[nH][nH]cc1C=Nc1ccccc1O	2.1	5.6	-1.2	31.4	-2.4	-3.1	x
O=C(COc1ccc(F)cc1Cl)N(Cc1nnc(-c2ccccc2Cl)o1)C1CC1	-4.0	-2.4	-9.6	-2.4	1.5	-0.1	x
Cc1ccc2cc(CN(c3ccccc3C)S(=O)(=O)c3ccccc3)c(=O)[nH]c2c1	1.2	-0.2	-1.2	-4.0	-2.7	-1.6	x
Nc1c(C(=O)Nc2ccc(Cl)c(C(=O)O)c2)sc2nc3c(cc12)CCCC3	2.0	-1.9	0.1	5.8	9.4	1.1	x
CC(C)c1cccc(-c2ccc3c(c2)S(=O)(=O)c2cccc(C(=O)NC4CCCC4)c2C3=O)c1	x	x	x	x	x	5.7	x
O=C(N/N=C\c1ccc(-c2ccccc2[N+](=O)[O-])o1)C1COc2cc3ccccc3cc2O1 (stereo unspecified)	-20.1	-16.0	-35.9	13.5	-13.9	16.7*	-5.4
CCN(CCO)C(=O)c1ccc2nc(Cc3ccc(OC)cc3)oc2c1	3.7	4.7	5.5	7.4	-0.3	0.8	x
O=S(=O)(c1ccc(NC(=S)NCc2ccc(F)cc2)cc1)N1CCOCC1	-4.9	-3.2	-5.2	-4.8	-1.7	-1.5	x
C=CCN1CN(S(=O)(=O)c2cccc(Cl)c2)c2nc3ccccc3nc21	0.3	-4.7	5.6	-1.4	8.6	46.4*	3.0
O=C1c2ccc(-c3ccc(F)cc3OCc3ccccc3)cc2S(=O)(=O)c2cccc(C(=O)N3CCCC3)c21	3.4	x	17.8	x	2.7	16.6*	14.9*
c1ccc(Nc2cccc(Nc3ccccc3)c2)cc1	-0.6	8.2	4.9	3.6	7.0	-7.3	x
Cc1nnc(SC(=O)N2c3ccccc3Sc3ccccc32)s1	-1.3	-11.8	-3.1	-26.4	3.0	33.9*	5.5
Cn1nnnc1SCC(=O)N1CCN(S(=O)(=O)c2ccc(Cl)cc2)CC1	-3.0	3.5	-7.6	-0.1	0.2	17.0*	-4.3
COc1ncnc2c1NC1=C(S2)C(=NCCC(=O)O)CC(C)(C)C1	10.3	-0.2	7.5	2.9	3.9	19.7*	24.1*
COc1cccc2[nH]c(C(=O)NC(C)c3ccccc3)cc12 (stereo unspecified)	-4.1	1.3	-0.9	-1.2	0.5	-4.6	x
COc1ccc2sc(-c3ccc(N(C)C)cc3)c(-c3cnc(OC)nc3)c2c1	2.3	x	9.3	x	10.4	-3.3	x
c1ccc(Nc2cc(Nc3ccccc3)[nH]n2)cc1	3.9	3.3	6.9	3.6	7.4	30.8*	8.5
O=C(Nc1ccc2c(c1)OCCO2)NC1(C(F)(F)F)Oc2ccccc2O1	1.0	1.8	-1.5	24.9	3.8	2.7	x
